In PubChem BioAssay (NCI) one finds growth inhibition data, which are given here for 9 compounds.

Experiment [1] can be described thus: NCI Yeast Anticancer Drug Screen. Data for the rad50 strain (AID 155).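 Also: 0% = growth of vehicle-only cultures of the same strain.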 The note with it: S. cerevisiae rad50 strain growth inhibition, active compounds read high. The essentials:
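Relative growth inhibition (compound vs vehicle) was measured in yeast with a defined repair-gene alteration.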

Experiment [2] is described as follows: NCI Yeast Anticancer Drug Screen. Data for the mec2-1 strain (AID 157). The note with it: S. cerevisiae mec2-1 strain, active compounds read high. The procedure, abridged: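 Yeast mec2-1 mutant treated with compound. Readout: growth inhibition vs vehicle controls.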
Experiment [3] can be described thus: NCI Yeast Anticancer Drug Screen. Data for the sgs1 mgt1 strain (AID 161).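 Also: 0% = growth of cultures given vehicle only.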 The note with it: S. cerevisiae sgs1 mgt1 strain, active compounds read high. The procedure, abridged: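 Test agents were incubated with a DNA-repair-mutant yeast strain. Growth was then read and compared against vehicle-treated controls.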
A short description of experiment [4]: NCI Yeast Anticancer Drug Screen. Data for the cln2 rad14 strain (AID 165).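 Also: 0% = growth equal to vehicle treated cultures.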 The note with it: S. cerevisiae cln2 rad14 strain, active compounds read high. The procedure, abridged: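 cln2 rad14 yeast strain; compound exposure; growth inhibition read vs vehicle controls.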
Experiment [5] in a line: NCI Yeast Anticancer Drug Screen. Data for the bub3 strain (AID 167). Particulars: S. cerevisiae bub3 mutant strain, active compounds read high. The procedure, abridged: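 Screening used yeast with an engineered genetic alteration affecting cell cycle control. Compound-exposed cultures were compared with vehicle cultures, and reduced growth was taken as inhibition.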
The nature of experiment [6]: NCI Yeast Anticancer Drug Screen. Data for the mlh1 rad18 strain (AID 175). Particulars: S. cerevisiae mlh1 rad18 strain growth inhibition, active compounds read high. The procedure, abridged: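 Yeast w/ defined DNA-repair lesions; compound exposure; growth vs vehicle controls → % inhibition.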
[7] abbreviates: at 5.0 µM (retest, dose inferred, filed as 0.5).
Where [8] appears, read: at 50.0 µM (retest, dose inferred, filed as 5.0).

Compounds without any hit were thinned out: in the full panel of roughly 79,000, 15% have a hit. A number with no mark means an inactive call. Active and inactive are the calls of the source. Rule as the data show it: active = growth inhibition above about 70%; inactive = the rest.

With `Cc1nc(Nc2ccc(Cl)cc2)sc1C(=O)NNC(=S)NN`, the growth inhibition in experiment [1] (setting [7]) is 25%; in experiment [1] (setting [8]), 75% (active); in experiment [1] (at 50.0 µM), 91.5% (active); in experiment [2] (setting [7]) it was -9%; in experiment [2] (setting [8]), 64%; in experiment [2] (at 50.0 µM), 88% (active). Further, the growth inhibition in experiment [3] (setting [7]) is -3%; in experiment [3] (setting [8]), 77% (active); in experiment [3] (at 50.0 µM), 91.8% (active); in experiment [4] (setting [7]) it was 8%; in experiment [4] (setting [8]), 65%; in experiment [4] (at 50.0 µM), 91.6% (active). Also, the growth inhibition in experiment [5] (setting [7]) was -5%; in experiment [5] (setting [8]), 93% (active); in experiment [5] (at 50.0 µM), 88.3% (active); in experiment [6] (setting [7]) it was -30%; in experiment [6] (setting [8]), 82% (active); in experiment [6] (at 50.0 µM) it was 88.5% (active).

As to `CC(=O)Oc1ccc(-c2ccccc2)cc1Br`, the growth inhibition was 8% in experiment [1] (setting [7]); 99% (active) in experiment [1] (setting [8]); 93.6% (active) in experiment [1] (at 50.0 µM); -27% in experiment [2] (setting [7]); 98% (active) in experiment [2] (setting [8]); 96.2% (active) in experiment [2] (at 50.0 µM). Moreover, the growth inhibition in experiment [3] (setting [7]) was 6%; in experiment [3] (setting [8]) it was 97% (active); in experiment [3] (at 50.0 µM), 91.5% (active); in experiment [4] (setting [7]), 7%; in experiment [4] (setting [8]), 95% (active); in experiment [4] (at 50.0 µM), 85.1% (active). In addition, the growth inhibition in experiment [5] (setting [7]) is 10%; in experiment [5] (setting [8]), 98% (active); in experiment [5] (at 50.0 µM) it was 94.2% (active); in experiment [6] (setting [7]) it was 11%; in experiment [6] (setting [8]), 99% (active); in experiment [6] (at 50.0 µM), 98.1% (active).

Consider `C=CCOC(=O)N(C(=O)OCC=C)C(Cc1ccc(O)cc1)C(=O)NNc1ccccc1` (configuration not stated), for which the growth inhibition is 17% in experiment [1] (setting [7]); 65% in experiment [1] (setting [8]); 53.4% in experiment [1] (at 50.0 µM); 2% in experiment [2] (setting [7]); 33% in experiment [2] (setting [8]); 44.5% in experiment [2] (at 50.0 µM). For the same compound, the growth inhibition in experiment [3] (setting [7]) is 11%; in experiment [3] (setting [8]), 51%; in experiment [3] (at 50.0 µM), 69.7%; in experiment [4] (setting [7]), 5%; in experiment [4] (setting [8]) it was 56%; in experiment [4] (at 50.0 µM) it was 39%. For the same compound, the growth inhibition in experiment [5] (setting [7]) is 16%; in experiment [5] (setting [8]) it was 90% (active); in experiment [5] (at 50.0 µM), 70%; in experiment [6] (setting [7]) it was 20%; in experiment [6] (setting [8]) it was 62%; in experiment [6] (at 50.0 µM) it was 84.3% (active).

`CC1=C(C(=S)Nc2ccc(Cl)c(C(=O)OC(C)C)c2)SCCO1`: the growth inhibition in experiment [1] (setting [7]) is 27%; in experiment [1] (setting [8]) it was 71% (active); in experiment [1] (at 50.0 µM) it was 89.6% (active); in experiment [2] (setting [7]), 19%; in experiment [2] (setting [8]), 54%; in experiment [2] (at 50.0 µM), 90.2% (active). Moreover, the growth inhibition in experiment [3] (setting [7]) was 27%; in experiment [3] (setting [8]), 90% (active); in experiment [3] (at 50.0 µM) it was 91.5% (active); in experiment [4] (setting [7]) it was 25%; in experiment [4] (setting [8]), 64%; in experiment [4] (at 50.0 µM) it was 47.4%. The growth inhibition in experiment [5] (setting [7]) was 26%; in experiment [5] (setting [8]), 95% (active); in experiment [5] (at 50.0 µM) it was 87.1% (active); in experiment [6] (setting [7]) it was 21%; in experiment [6] (setting [8]), 50%; in experiment [6] (at 50.0 µM), 63.8%.

Consider `Cc1ccc(S(=O)(=O)CC2(Br)CCc3ccccc3C2=O)cc1` (configuration not stated), for which the growth inhibition in experiment [1] (setting [7]) was 39%; in experiment [1] (setting [8]), 71% (active); in experiment [1] (at 50.0 µM), 74.8% (active); in experiment [2] (setting [7]), 31%; in experiment [2] (setting [8]) it was 15%; in experiment [2] (at 50.0 µM), 62.5%. Moreover, the growth inhibition was 40% in experiment [3] (setting [7]); 74% (active) in experiment [3] (setting [8]); 75.3% (active) in experiment [3] (at 50.0 µM); 1% in experiment [4] (setting [7]); 18% in experiment [4] (setting [8]); 38.6% in experiment [4] (at 50.0 µM). Also, the growth inhibition is 12% in experiment [5] (setting [7]); 60% in experiment [5] (setting [8]); 42.5% in experiment [5] (at 50.0 µM); 23% in experiment [6] (setting [7]); 48% in experiment [6] (setting [8]); 54.8% in experiment [6] (at 50.0 µM).

As to `O=S(=O)(Nc1ccccc1C(F)(F)F)c1ccc(F)cc1`, the growth inhibition in experiment [1] (setting [7]) is -23%; in experiment [1] (setting [8]), 49%; in experiment [1] (at 50.0 µM), 80.6% (active); in experiment [2] (setting [7]), 6%; in experiment [2] (setting [8]) it was 59%; in experiment [2] (at 50.0 µM), 46.5%. In addition, the growth inhibition is -11% in experiment [3] (setting [7]); 43% in experiment [3] (setting [8]); 56.4% in experiment [3] (at 50.0 µM); -21% in experiment [4] (setting [7]); 69% in experiment [4] (setting [8]); 33.4% in experiment [4] (at 50.0 µM). Moreover, the growth inhibition is -16% in experiment [5] (setting [7]); 61% in experiment [5] (setting [8]); 35.4% in experiment [5] (at 50.0 µM); -13% in experiment [6] (setting [7]); 83% (active) in experiment [6] (setting [8]); 80.2% (active) in experiment [6] (at 50.0 µM).

As for `COc1ccc(N=Cc2cc(Br)cc(Br)c2O)cc1.COc1ccc(N=Cc2cc(Br)cc(Br)c2O)cc1.[Co]`, the growth inhibition was 79% (active) in experiment [1] (setting [7]); 75% (active) in experiment [1] (setting [8]); 74% (active) in experiment [1] (at 50.0 µM); 80% (active) in experiment [2] (setting [7]); 88% (active) in experiment [2] (setting [8]); 79.6% (active) in experiment [2] (at 50.0 µM). For the same compound, the growth inhibition in experiment [3] (setting [7]) is 90% (active); in experiment [3] (setting [8]), 85% (active); in experiment [3] (at 50.0 µM) it was 90.6% (active); in experiment [4] (setting [7]), 48%; in experiment [4] (setting [8]) it was 66%; in experiment [4] (at 50.0 µM) it was 52.7%. For the same compound, the growth inhibition in experiment [5] (setting [7]) is 86% (active); in experiment [5] (setting [8]), 59%; in experiment [5] (at 50.0 µM), 62.6%; in experiment [6] (setting [7]), 97% (active); in experiment [6] (setting [8]) it was 78% (active); in experiment [6] (at 50.0 µM), 80.8% (active).

Turning to `Cc1nc(C)c(C(=O)NNC(=O)C[N+](C)(C)C)cc1C(=O)NNC(=O)C[N+](C)(C)C`, the growth inhibition in experiment [1] (setting [7]) is 66%; in experiment [1] (setting [8]), 8%; in experiment [1] (at 50.0 µM), -23.2%; in experiment [2] (setting [7]), 18%; in experiment [2] (setting [8]), 7%; in experiment [2] (at 50.0 µM) it was -8.4%. The growth inhibition in experiment [3] (setting [7]) was -36%; in experiment [3] (setting [8]) it was -29%; in experiment [3] (at 50.0 µM), 5.8%; in experiment [4] (setting [7]), -2%; in experiment [4] (setting [8]), -4%; in experiment [4] (at 50.0 µM) it was 7.2%. Further, the growth inhibition was -20% in experiment [5] (setting [7]); 8% in experiment [5] (setting [8]); -15.2% in experiment [5] (at 50.0 µM); 17% in experiment [6] (setting [7]); 14% in experiment [6] (setting [8]); -25.4% in experiment [6] (at 50.0 µM).

On to `O=C(Nc1cccc(NC(=O)c2cc(=O)c3ccccc3o2)n1)c1cc(=O)c2ccccc2o1`, for which the growth inhibition is 34% in experiment [1] (setting [7]); 34% in experiment [1] (setting [8]); 62.6% in experiment [1] (at 50.0 µM); 13% in experiment [2] (setting [7]); 13% in experiment [2] (setting [8]); 14.9% in experiment [2] (at 50.0 µM). Also, the growth inhibition in experiment [3] (setting [7]) was -4%; in experiment [3] (setting [8]), -4%; in experiment [3] (at 50.0 µM) it was 21.7%; in experiment [4] (setting [7]), 21%; in experiment [4] (setting [8]), 21%; in experiment [4] (at 50.0 µM), 24.2%. Besides, the growth inhibition in experiment [5] (setting [7]) is 15%; in experiment [5] (setting [8]), 15%; in experiment [5] (at 50.0 µM), 58.5%; in experiment [6] (setting [7]) it was 24%; in experiment [6] (setting [8]), 24%; in experiment [6] (at 50.0 µM), 67.3%.
